Measurements as given in PMC5540273 (PLoS ONE, 2017).

What follows are compounds tested on TNK1. Details: concentration: 1 μM,replicates: in singlicate; n = 1.
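Note: KINOMEscan kinase panel screen.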

| Compound | %Inh |
| --- | --- |
| CCN1CCN(CCCC(=O)Nc2n[nH]c3nc(-c4ccc(O)cc4)c(Br)cc23)CC1 [SB-731579] | 34% |
| O=c1[nH]cc(-c2ccc(O)cc2)c2sc(-c3ccncc3)cc12 [GSK1033723] | 0% |
| Nc1nccc(-c2ccc3c(N)n[nH]c3c2)n1 [GSK1034945] | 0% |
| COC(=O)c1cccc(NC(=O)NC2CCN(c3ccnc(NCc4ccc(F)cc4)n3)CC2)c1 [GSK1379860] | 0% |
| COc1cc2nccc(Nc3ccc(Oc4ccccc4)cc3)c2cc1OC.Cl [GI261656] | 92.8% |
| Cn1ccc2ncnc(Oc3ccc(NC(=O)Nc4cccc(C(F)(F)F)c4)c(Cl)c3)c21 | 6% |
| CNC(=O)c1ccccc1Nc1nc(Nc2cccc(CS(C)(=O)=O)c2)ncc1C.O=CO [GSK1520489] | 100% |
| Cc1cccc2c(-c3ccncc3)c(-c3ccc(F)cc3)nn12.Cl [GW461487] | 0% |
| Cc1nnc(-c2ccc3occ(-c4ccc(S(C)=O)cc4)c3n2)o1 (stereo not shown) | 0% |
| OCCn1cc(-c2cnc3nnn(Cc4ccc5ncccc5c4)c3n2)cn1 | 19% |
| COC(=O)c1cccc(NC(=O)NC2CCN(c3ccnc(Nc4cc(OC)c(OC)c(OC)c4)n3)C2)c1 (stereo not shown) [GSK1379767] | 0% |
| O=C(Nc1cccc(C(F)(F)F)c1)c1cccc(Oc2ccc3nccn3n2)c1 | 36% |
| Cc1cccc(-c2nc(Nc3ccncc3)c3sccc3n2)n1 [GW869641] | 26% |
